From PubChem
DT40 TDP1 CPT – DT40-hTDP1 cell growth loss with CPT | Potency, µM (highest dose often 46.2 µM), for inactives: at the top dose activity change, negative = growth inhibition, usual class: inhibitors | hit rate 12% among 420,000 | chicken DT40 Tdp1-/-;hTDP1 cells + 20 nM CPT, ATP luminescence, 48 h | AID 686979; also: % is scaled to controls: 0 for no effect and ±100 for the full control effect; nearly all actives have a fitted effect of over 55% in size
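Cell growth measured by CellTiter-Glo luminescence after a minimum 48 h, 37 C compound exposure with 20 nM CPT in Tdp1-knockout DT40 cells stably expressing hTDP1, seeded 400/well; qHTS titration format.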
TDP1 inh – TDP1 (human) enzyme inhibition. recombinant TDP1, AlphaScreen DNA substrate cleavage. Potency, µM (series often up to 130 µM), inactives show top-dose activity change, negative = inhibition, hits mostly inhibitors. hit rate 0.28% among 350,000. AID 485290; also: % is scaled to controls: 0 for no effect and ±100 for the full control effect; nearly all actives have a fitted effect of over 40% in size
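Steps: enzyme plus compound, 15 min RT; add biotin/phosphotyrosine-FITC oligonucleotide (15 nM final), react 5 min; add donor/acceptor beads (10 ug/ml final), 10 min; read AlphaScreen. Tdp1 at 1 nM final.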
DT40 TDP1 no CPT – qHTS for Inhibitors of human tyrosyl-DNA phosphodiesterase 1 (TDP1): qHTS in cells in absence of CPT | hit rate 15% among 420,000 | DT40 Tdp1-/- hTDP1 cells, no CPT, ATP luminescence, 48 h | Potency, µM (doses to about 46.2 µM), for the others: at the highest dose activity change, negative = growth inhibition, actives largely listed as inhibitors; also: % is scaled to controls: 0 for no effect and ±100 for the full control effect; nearly all actives have a fitted effect of over 55% in size
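Compound effects on proliferation are scored in DT40 Tdp1-/-;hTDP1 cells in the absence of CPT. ATP levels (CellTiter-Glo luminescence) are recorded after a ≥48 hr, 37 °C incubation.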
ClpP mod – qHTS Assay for Activators of ClpP. ATP-dependent Clp protease proteolytic subunit (Bacillus subtilis (strain 168)), P80244. purified B. subtilis ClpP, FRET peptide cleavage, 20 min. hit rate 1.9% among 340,000. AID 651965, 2013. Potency, µM (highest dose often 57.5 µM), without a hit: top-dose activity change, negative = active; active = well fitted falling curve with a large enough effect; inconclusive = small, poorly fitted or top-dose-only effect; inactive = no such curve, though single readings can be large or run the other way; also: the source files actives as falling curves though it sought activators and does not explain the sign; nearly all actives have a fitted effect of over 65% in size
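FRET quenching reversal measured ClpP activation: 10 microg/mL B. subtilis ClpP at pH 8 with the FRET-FV decapeptide, read at 430 nm after 320 nm excitation. The 20-min minus 0-min signal was scaled between DMSO/no-enzyme wells and ADEP (5.8 microM final).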
* marks the source's active call; other numbers are inactive results; ? = inconclusive; · = no result given; ! = a repeat was not active; [ ] = remark or other dose. Sampled rows, rich in hits. Any-hit rate of the full collection: about 17%. Unless noted, calls follow the shape of the dose curve; as a rule, active = well fitted curve in the direction sought with a large enough effect; inconclusive = small, poorly fitted or top-dose-only effect, or another doubt; inactive = no such curve, though single readings can be large; an effect the other way counts as inactive or inconclusive. Potency is read from the fitted curve at half-maximal effect.

SMILES	DT40 TDP1 CPT	TDP1 inh	DT40 TDP1 no CPT	ClpP mod
CCOc1ccc(-c2nc(Cn3ccn4nc(-c5ccc(OCC)c(Cl)c5)cc4c3=O)c(C)o2)cc1	-10%	3%	12%	-3%
COc1ccc(C2=NS(=O)(=O)N(C)C(C(=O)Nc3cc(C)ccc3O)=C2)cc1OC	7.3µM*	6%	5.2µM*	0%
COC(=O)Cc1c[nH]c2cccc(OCC(O)CN(Cc3ccc([N+](=O)[O-])cc3)C(C)(C)C)c12 (stereo unspecified)	?	10%	18µM*	-2%
C/C(=N/NC(=O)c1ccoc1C)c1ccc(N2CCOCC2)cc1	-3%	-10%	-17%	0%
Cc1cc(C)n2c(=O)[nH]nc2c1	-1%	·	4%	·
CS(=O)(=O)N1CCC2(CCN(c3ccccn3)CC2)CC1	1%	·	0%	·
CCOc1ccc(C(=O)OCc2cc(=O)n3cc(C)sc3n2)cc1	-1%	-3%	4%	-4%
COc1ccc(CNc2ncncc2-c2ccc(C(=O)N(C)C)cc2)c(OC)c1	-23%	·	-16%	·
COc1cccc(CNC(=O)[C@@H]2CCCN2C(=O)[C@H]2CCCCN2S(=O)(=O)c2ccc(OC)c(C)c2)c1	?	·	21µM*	1%
Cc1cc(-n2c(C)cc(C(=O)CSc3nc4ccccc4c(=O)n3Cc3ccco3)c2C)no1	23µM*	9%	21µM*	0%
COc1ccc(-c2nc3ccccc3nc2-c2ccc(OC)c(OC)c2)cc1OC	-4%	·	-3%	-1%
COc1ccc(NC(=O)C(c2cccc3ccccc23)n2c(=O)c(-c3ccco3)nc3ccccc32)cc1 (stereo unspecified)	?	·	-30%	-8%
CCOc1ccc(S(=O)(=O)N2CCCCC2)cc1NC(=O)CN1C(=O)NC(C)(c2ccc(C)cc2)C1=O (stereo unspecified)	23µM*	0%	16µM*	-2%
CCC(=O)N1CCc2cc(S(=O)(=O)NC(C(=O)NCCc3cccc(C)c3)C(C)C)ccc21 (stereo unspecified)	-9%	-2%	-17%	2%
CC(=O)c1ccccc1NS(C)(=O)=O	-2%	-1%	-14%	·
COc1ccccc1C(=O)NCCC(=O)N1CCN(c2ccc(C(F)(F)F)cn2)CC1	23µM*	-1%	21µM*	·
COc1ccc(OC)c(NS(=O)(=O)c2cccc3cccnc23)c1	-5%	·	-29%	·
Cc1ccc(C(=O)NNC(=O)CSc2nnc(C3CC3)n2C)cc1	19%	11%	-17%	·
CC(C)C[C@H]1CN=C(Nc2ccccc2)N1CC(C)C	-26%	-3%	-24%	-1%
COc1ccc(OC)c2[nH]c(=O)c(CCNC(=O)c3cc4ccccc4o3)cc12	15µM*	2%	?	-4%
CCOC(=O)N/N=C/c1cn(CCCOc2ccc(C)cc2)c2ccccc12	?	-8%	21µM*	-3%
N#CCc1ccc(NS(=O)(=O)c2ccc(N3CCCC3=O)cc2)cc1	13µM*	-3%	?	2%
CCc1nn(-c2ccccc2)c2nc(-c3ccc(O)cc3)c3cc(OC)c(OC)cc3c12	1%	2%[2.28 µM]	-21%	4%
CC(NC(=S)Nc1cccc(C(F)(F)F)c1)C(C)(C)C (stereo unspecified)	?	-5%	16µM*	-1%
O=C(c1noc2c1CCCCC2)N1CCN(C(c2ccccc2)c2ccccc2)CC1	13µM*	·	21µM*	0%
SMILES	DT40 TDP1 CPT	TDP1 inh	DT40 TDP1 no CPT	ClpP mod
CCCOc1ccc(C2c3c(-c4ccccc4O)n[nH]c3C(=O)N2CCc2ccccc2)cc1OCC (stereo unspecified)	12µM*	9%	13µM*	-4%
C=CCC[C@@H](Cc1ccc(F)cc1)C(=O)OC[C@@H](Cc1c[nH]c2ccccc12)NC(=O)[C@@H](CC=C)CC(=O)NCCO	?	5%	?	-3%
CCOC(=O)C1=C(C)N(C)C(=S)NC1c1cc(OC)ccc1OC (stereo unspecified)	?	6%	21µM*	·
O=C(N/N=C/C=C/c1ccccc1[N+](=O)[O-])c1cccs1	?	-3%	8.2µM*	-16%
Cc1cc(NC(=O)CSc2cc(Cl)ccc2Cl)n(-c2ccccc2)n1	-15%	3%	-28%	2%
O=S(=O)(Nc1cccc2cccnc12)c1ccc(S(=O)(=O)N2CCCC2)cc1	16µM*	11%	13µM*	-11%
COc1ccc(S(=O)(=O)N2CCN(C(=O)c3ccco3)CC2)c(C)c1C	?	4%	?	2%
COC(=O)c1ccc(C(=O)Nc2ccc3nc(-c4cccnc4)[nH]c3c2)cc1	-16%	-2%	5.2µM*	-28%
C=CCN(c1ccccc1)S(=O)(=O)c1cccc(C(=O)Nc2ccc(N3CCOCC3)cc2)c1	9.2µM*	8%	2.6µM*	1%
O=C(c1ccccc1)c1ccc(OCC(O)CN2CCN(S(=O)(=O)N3CCCCC3)CC2)cc1 (stereo unspecified)	?	8%	18µM*	1%
COc1ccc(C(C(=O)NC2CCCCC2)n2c(=O)c(-c3ccco3)nc3ccccc32)cc1 (stereo unspecified)	?	·	26µM*	-13%
C=CCNC(=S)NN=C1CCC(c2ccccc2)CC1 (stereo unspecified)	-9%	9%	-28%	·
CCOc1ccc(-c2cc3cc(OC)c(OC)cc3c(C)n2)cc1	-28%	6%	?	·
COc1ccc(S(=O)(=O)N2CCCCCC2)cc1N(C)S(=O)(=O)c1ccccc1	?	0%	23µM*	-3%
CCOC(=O)C1=C(COC(=O)c2ccc(Cl)nc2)NC(=O)NC1C (stereo unspecified)	0%	·	1%	·
CSCCC(C(=O)NCc1ccccc1)n1c(-c2ccc3c(c2)CCO3)nc2ccccc21 (stereo unspecified)	?	·	?	5%
COc1ccc(/C=C/C(=O)c2cccs2)c(OC)c1	1.1µM*	·	2.4µM*	·
CCc1nc2ccc(C(=O)NCCOc3ccc(OC)cc3)cn2c1N(C)C(=O)COc1ccccc1	?	·	4%	-6%
COc1cccc(CNC(=O)CSc2nc3ccc(C)cc3[nH]2)c1	?	·	-16%	-1%
CCOc1ccc(S(=O)(=O)Nc2cccc(C(=O)NCCCn3ccnc3)c2)cc1	?	6%	-30%	-4%
CC(=O)Nc1ccc(SCCN2CC[C@@H](C)CCC2=O)cc1	0%	-1%	-3%	0%
CCN(c1ccccc1)S(=O)(=O)c1ccc(C(=O)Nc2cccc(NC(C)=O)c2)cc1	?	1%	-21%	1%
Cc1sc2nc3c(C(=O)N4CCCC4)cc(C(=O)c4ccccc4O)cn3c(=O)c2c1C	?	-5%	13µM*	1%
O=C(c1cc(COc2cccc(C(F)(F)F)c2)on1)N1CCC(Oc2cccnc2)CC1	15µM*	0%	12µM*	-3%
CC/C(=N\NC(=O)CCC(=O)NCc1ccccc1)c1ccc(O)cc1	2.9µM*	-4%	4.1µM*	·
